The values below come from PubChem BioAssay (EPA / NIEHS).

The term AC50 denotes the concentration at which the activity in the assay is half-maximal.

Each structure is given as a SMILES string. Inconclusive results are not listed. Calls of active or inactive are those of the source. The calls were made as follows, unless noted: active = hit-call score of the fitted dose curve at least 0.9, where 1 is the maximum; inconclusive = response in the unintended direction; inactive = score below 0.9.

A short description of assay [1]: ATG_TAL_CIS: Attagene CIS-FACTORIAL HepG2 Assay for human TAL Basal Promoter (AID 2282966; active = hit-call score of the fitted dose curve at least 0.9, where 1 is the maximum; inactive = score below 0.9;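 also: background control endpoint measuring basal TAL promoter reporter mRNA not a specific factor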). To be noted: HepG2 Attagene cis-factorial TAL promoter reporter; actives raise or lower the signal. In short, it runs like this: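 RT-PCR plus capillary electrophoresis quantifies reporter mRNA induction in transiently transfected HepG2 cells after 24 h chemical treatment. DMSO serves as negative control and baseline for bidirectional fitting.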

Assay [2] can be described thus: ATG_TGFb_CIS: Attagene CIS-FACTORIAL HepG2 Assay for human Transforming Growth Factor (TGF) (AID 2282967; active = hit-call score of the fitted dose curve at least 0.9, where 1 is the maximum; inactive = score below 0.9). To be noted: HepG2 Attagene CIS TGFb reporter, mRNA transcription; actives raise or lower the signal. In short, it runs like this:
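Bidirectional fitting relative to DMSO gave the endpoint. Underlying data: reporter mRNA from HepG2 cells carrying transiently transfected cis-regulated reporter constructs, harvested 24 h after dosing and analyzed by RT-PCR and capillary electrophoresis.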

Assay [3] concerns the target Nuclear receptor subfamily 1 group I member 3 (Homo sapiens) (UniProt Q14994). Kind of assay: ATG_CAR_TRANS: Attagene TRANS-FACTORIAL HepG2 Assay for human Constitutive Androstane Receptor (CAR) (AID 2282969).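 Also: activators raise reporter mRNA above DMSO so AC50 marks induction.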 To be noted: HepG2 Attagene TRANS-FACTORIAL CAR reporter. In short, it runs like this: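 Readout is reporter mRNA induction, quantified by fluorescent primer extension and capillary electrophoresis after RT-PCR. Cells were HepG2 transiently carrying chimeric NR-Gal4 constructs with GAL4-UAS reporters, treated for 24 h; activity scored upward from DMSO.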

A short description of assay [4]: ATG_M_19_TRANS: Attagene TRANS-FACTORIAL HepG2 Assay for M19 Transcription Factor (Internal Marker) (AID 2282974). To be noted: HepG2 Attagene TRANS-FACTORIAL M19 internal marker reporter. An outline of the steps:
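Gain-of-signal in reporter mRNA, relative to DMSO, was scored from capillary electrophoresis fluorescence. HepG2 cells carried transiently transfected multiple reporter transcription units and were incubated with test chemicals for 24 h.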

Assay [5] concerns the target Oxysterols receptor LXR-alpha (Homo sapiens) (UniProt Q13133). Kind of assay: ATG_LXRa_TRANS: Attagene TRANS-FACTORIAL HepG2 Assay for human Liver X Receptor alpha (LXRa) (AID 2282980). To be noted: HepG2 Attagene TRANS reporter, LXRa transactivation. In short, it runs like this: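 Chemical-induced reporter mRNA measured by RT-PCR with fluorescent labelling and capillary electrophoresis after 24 h dosing of transiently transfected HepG2 cells expressing exogenous NR-Gal4 chimeras; increases scored against DMSO baseline.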

A short description of assay [6]: ATG_M_06_TRANS: Attagene TRANS-FACTORIAL HepG2 Assay for M06 Transcription Factor (Internal Marker) (AID 2282983).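 Also: reporter transcript level by RT-PCR then capillary electrophoresis fluorescence.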 To be noted: HepG2 Attagene TRANS M06 internal marker reporter. An outline of the steps: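 Cells: HepG2, transient multi-reporter transfection. Exposure: 24 h. Detection: RT-PCR, 6-FAM labelling, HpaI digestion (2 h, 37 °C), capillary electrophoresis. Baseline: DMSO.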

In assay [7] the target is Nuclear receptor subfamily 4 group A member 2 (Homo sapiens) (UniProt P43354). Kind of assay: ATG_NURR1_TRANS: Attagene TRANS-FACTORIAL HepG2 Assay for human Nuclear Receptor Related Protein 1 (NURR1) (AID 2282985). Particulars: HepG2 Attagene TRANS reporter, mRNA readout. In short, it runs like this:
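Cells: HepG2, transiently transfected. Exposure: 24 h. Detection: fluorescence of labelled RT-PCR products separated by capillary electrophoresis; upward fit versus DMSO.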

Assay [8] addresses Transcriptional activator Myb (Homo sapiens) (UniProt P10242). Nature of the assay: ATG_Myb_CIS: Attagene CIS-FACTORIAL HepG2 Assay for human Myeloblastosis (Myb) Proto-Oncogene Transcription Factor (AID 2282986; active = hit-call score of the fitted dose curve at least 0.9, where 1 is the maximum; inactive = score below 0.9). To be noted: HepG2 Attagene CIS-FACTORIAL Myb reporter transcription; actives raise or lower the signal. An outline of the steps: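 Multiplexed cis-reporter system in HepG2: transient transfection, 24 h treatment, mRNA readout by RT-PCR and capillary electrophoresis. Both increases and decreases are scored versus DMSO negative control.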

The target in assay [9] is Nuclear respiratory factor 1 (Homo sapiens) (UniProt Q16656). Nature of the assay: ATG_NRF1_CIS: Attagene CIS-FACTORIAL HepG2 Assay for human Nuclear Respiratory Factor 1 (NRF1) Orphan Gene (AID 2282987; active = hit-call score of the fitted dose curve at least 0.9, where 1 is the maximum; inactive = score below 0.9). To be noted: HepG2 NRF1 cis-element reporter, Attagene multiplex; actives raise or lower the signal. In short, it runs like this:
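Endogenous factor activity was captured via cis-element-driven reporter transcripts in HepG2 cells. Following 24 h chemical treatment, transcripts were quantified by RT-PCR and capillary electrophoresis.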

For assay [10], the target named is Estrogen-related receptor gamma (Homo sapiens) (UniProt P62508). Nature of the assay: ATG_ERRg_TRANS: Attagene TRANS-FACTORIAL HepG2 Assay for human Estrogen-Related Receptor gamma (ERRg) (AID 2282977).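 Also: hits increase reporter signal over DMSO so potencies reflect activators.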 Particulars: HepG2 Attagene TRANS reporter, ERRg transactivation. In short, it runs like this:
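Transient HepG2 transfectants, 24 h compound exposure, GAL4-UAS reporter mRNA by RT-PCR/6-FAM labelling/capillary electrophoresis; positive direction vs DMSO.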

For assay [11], the target named is Glucocorticoid receptor (Homo sapiens) (UniProt P04150). Kind of assay: ATG_GR_TRANS: Attagene TRANS-FACTORIAL HepG2 Assay for human Glucocorticoid Receptor (GR) (AID 2282978).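 Also: activators score as hits since higher reporter transcript over DMSO is fitted.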 To be noted: HepG2 Attagene TRANS GR reporter, mRNA transcription. An outline of the steps: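 HepG2 transient transfection, multiple reporter units, GAL4-UAS under NR-GAL4 chimera control. 24 h treatment. Reporter mRNA by RT-PCR/CE fluorescence, DMSO as negative control.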

Assay [12] concerns the target Hepatocyte nuclear factor 4-alpha (Homo sapiens) (UniProt P41235). Nature of the assay: ATG_HNF4a_TRANS: Attagene TRANS-FACTORIAL HepG2 Assay for human Hepatocyte Nuclear Factor 4 alpha (HNF4a) (AID 2282982). To be noted: HepG2 HNF4a transactivation reporter, mRNA readout. In short, it runs like this:
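Transfected HepG2 reporter cells are dosed for 24 h; reporter RNA is reverse-transcribed, amplified, fluorescently labelled and HpaI-digested before CE sizing. Positive-direction fit against DMSO.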

For assay [13], the target named is X-box-binding protein 1 (Homo sapiens) (UniProt P17861). Kind of assay: ATG_Xbp1_CIS: Attagene CIS-FACTORIAL HepG2 Assay for human X-box Binding Protein 1 (XBP1) (AID 2282972; active = hit-call score of the fitted dose curve at least 0.9, where 1 is the maximum; inactive = score below 0.9). To be noted: HepG2 XBP1 cis-element reporter, Attagene multiplex; actives raise or lower the signal. An outline of the steps:
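HepG2, transient MRTU transfection (cis-promoter driven), 24 h compound exposure. Total RNA → oligo(dT) RT → PCR → 6-FAM labeling → HpaI cut → CE. Bidirectional fit vs DMSO.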

Assay [14] is described as follows: ATG_M_32_TRANS: Attagene TRANS-FACTORIAL HepG2 Assay for M32 Transcription Factor (Internal Marker) (AID 2282984).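 Also: transcript level of a background control reporter unit measured by RT-PCR and capillary electrophoresis.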 Particulars: HepG2 Attagene TRANS M32 internal marker reporter. An outline of the steps: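 Using transiently transfected HepG2 cells exposed to test chemicals for 24 h, reporter transcripts are converted to labelled cDNA fragments and quantified by capillary electrophoresis. DMSO defines the activity baseline.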

Assay [15] has as its target Oxysterols receptor LXR-beta (Homo sapiens) (UniProt P55055). Nature of the assay: ATG_LXRb_TRANS: Attagene TRANS-FACTORIAL HepG2 Assay for human Liver X Receptor beta (LXRb) (AID 2282981). Particulars: HepG2 Attagene TRANS GAL4-LXRb reporter, mRNA. In short, it runs like this:
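Cells: HepG2, transiently transfected with GAL4-UAS reporter units plus LXRb-Gal4 fusion. Treatment: 24 h. Detection: reporter mRNA by RT-PCR, 6-FAM labelling, HpaI digestion, capillary electrophoresis.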

Assay [16] can be described thus: ATG_GAL4_TRANS: Attagene TRANS-FACTORIAL HepG2 Assay for GAL4 (Internal Marker) (AID 2282976). To be noted: HepG2 Attagene TRANS GAL4 internal marker reporter. In short, it runs like this:
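In transfected human HepG2 liver cells dosed 24 h, GAL4 reporter mRNA serves as a baseline marker. Detection by RT-PCR with fluorescent capillary electrophoresis, activity fitted upward relative to DMSO.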

The target in assay [17] is Bile acid receptor (Homo sapiens) (UniProt Q96RI1). Kind of assay: ATG_FXR_TRANS: Attagene TRANS-FACTORIAL HepG2 Assay for Farnesoid X Receptor (FXR) (AID 2282979).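 Also: hits raise reporter mRNA above DMSO so AC50 marks FXR activation.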 To be noted: HepG2 Attagene TRANS FXR-GAL4 reporter transcription. An outline of the steps:
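Reporter transcripts from transfected HepG2 cells were measured 24 h after dosing, using RT-PCR with capillary electrophoresis of 6-FAM-labelled fragments. The read-out reflects activity of exogenous FXR-Gal4 chimera on GAL4-UAS units, with induction relative to DMSO.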

The target in assay [18] is Steroid hormone receptor ERR1 (Homo sapiens) (UniProt P11474). Nature of the assay: ATG_ERRa_TRANS: Attagene TRANS-FACTORIAL HepG2 Assay for human Estrogen-Related Receptor alpha (ERRa) (AID 2282971). Particulars: HepG2 Attagene TRANS reporter, ERRa transactivation. An outline of the steps: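 Reporter transcripts from ERRa-Gal4 chimera activity measured in transiently transfected human HepG2 cells 24 hours after dosing, using RT-PCR with 6-FAM primer extension, HpaI digestion and capillary electrophoresis; DMSO is baseline.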

A short description of assay [19]: ATG_VDRE_CIS: Attagene CIS-FACTORIAL HepG2 Assay for human Vitamin D Receptor Element (VDRE) (AID 2282968; active = hit-call score of the fitted dose curve at least 0.9, where 1 is the maximum; inactive = score below 0.9). To be noted: HepG2 VDRE cis-reporter transcription, actives raise or lower the signal. In short, it runs like this:
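In transiently transfected HepG2 liver cells, gain or loss of reporter mRNA after 24 h exposure is scored relative to DMSO, using fluorescence detection by capillary electrophoresis of RT-PCR products.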

Nuclear receptor subfamily 1 group I member 3 (Homo sapiens), sequence (Q14994 whole entry, looked up, the tested form may be a part): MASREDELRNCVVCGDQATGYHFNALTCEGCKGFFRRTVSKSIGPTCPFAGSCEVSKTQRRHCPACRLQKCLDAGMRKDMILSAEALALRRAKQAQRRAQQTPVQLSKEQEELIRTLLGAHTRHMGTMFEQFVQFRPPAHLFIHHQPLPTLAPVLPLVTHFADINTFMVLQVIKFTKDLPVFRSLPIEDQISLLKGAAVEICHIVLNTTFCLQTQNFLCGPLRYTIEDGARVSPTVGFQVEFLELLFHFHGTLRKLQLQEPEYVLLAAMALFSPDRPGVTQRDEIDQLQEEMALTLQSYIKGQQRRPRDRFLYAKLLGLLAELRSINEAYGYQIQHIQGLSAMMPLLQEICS
Glucocorticoid receptor (Homo sapiens), sequence (P04150 whole entry, looked up, the tested form may be a part): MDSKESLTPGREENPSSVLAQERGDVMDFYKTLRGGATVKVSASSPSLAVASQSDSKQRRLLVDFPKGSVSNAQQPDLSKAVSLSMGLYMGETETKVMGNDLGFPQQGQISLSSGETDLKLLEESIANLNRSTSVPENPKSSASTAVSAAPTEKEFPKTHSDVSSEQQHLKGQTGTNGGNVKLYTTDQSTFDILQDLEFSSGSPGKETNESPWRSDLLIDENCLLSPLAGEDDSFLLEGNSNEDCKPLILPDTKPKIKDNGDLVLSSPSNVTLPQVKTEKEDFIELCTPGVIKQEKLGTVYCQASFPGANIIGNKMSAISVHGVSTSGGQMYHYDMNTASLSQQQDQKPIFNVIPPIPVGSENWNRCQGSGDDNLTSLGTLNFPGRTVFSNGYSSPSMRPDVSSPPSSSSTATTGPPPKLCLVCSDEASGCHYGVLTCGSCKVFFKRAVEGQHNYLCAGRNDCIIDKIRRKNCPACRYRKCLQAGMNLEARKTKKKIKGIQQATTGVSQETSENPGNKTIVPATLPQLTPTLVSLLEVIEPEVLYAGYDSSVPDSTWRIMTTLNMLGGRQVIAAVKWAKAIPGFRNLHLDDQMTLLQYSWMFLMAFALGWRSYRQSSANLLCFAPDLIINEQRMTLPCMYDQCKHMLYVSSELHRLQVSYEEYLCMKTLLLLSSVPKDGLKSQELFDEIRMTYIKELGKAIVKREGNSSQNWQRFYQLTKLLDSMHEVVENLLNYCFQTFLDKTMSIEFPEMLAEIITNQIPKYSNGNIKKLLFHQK
X-box-binding protein 1 (Homo sapiens), sequence (P17861 whole entry, looked up): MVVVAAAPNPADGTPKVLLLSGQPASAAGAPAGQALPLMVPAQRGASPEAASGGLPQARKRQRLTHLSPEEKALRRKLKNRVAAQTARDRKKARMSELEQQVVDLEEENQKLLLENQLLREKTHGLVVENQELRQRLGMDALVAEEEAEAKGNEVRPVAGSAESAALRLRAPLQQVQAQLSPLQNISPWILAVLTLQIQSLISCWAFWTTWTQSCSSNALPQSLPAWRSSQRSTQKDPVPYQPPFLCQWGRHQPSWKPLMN
Nuclear receptor subfamily 4 group A member 2 (Homo sapiens), sequence (P43354 whole entry, looked up): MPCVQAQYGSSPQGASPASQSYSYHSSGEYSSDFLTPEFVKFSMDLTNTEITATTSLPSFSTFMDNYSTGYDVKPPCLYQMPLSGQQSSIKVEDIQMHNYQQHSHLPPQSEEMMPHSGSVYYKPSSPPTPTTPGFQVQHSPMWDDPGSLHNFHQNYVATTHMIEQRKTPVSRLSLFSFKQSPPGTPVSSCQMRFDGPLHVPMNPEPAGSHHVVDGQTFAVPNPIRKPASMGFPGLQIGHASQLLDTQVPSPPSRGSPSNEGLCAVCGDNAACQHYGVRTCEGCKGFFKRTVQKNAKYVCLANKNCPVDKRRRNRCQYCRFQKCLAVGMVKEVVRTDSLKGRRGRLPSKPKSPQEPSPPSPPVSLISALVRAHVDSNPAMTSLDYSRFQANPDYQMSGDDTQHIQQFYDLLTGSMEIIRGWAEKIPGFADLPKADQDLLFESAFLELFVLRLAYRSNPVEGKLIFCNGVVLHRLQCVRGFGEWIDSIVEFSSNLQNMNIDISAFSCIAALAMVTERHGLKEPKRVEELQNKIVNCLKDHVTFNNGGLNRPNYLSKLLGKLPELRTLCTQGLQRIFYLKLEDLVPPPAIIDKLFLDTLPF
Hepatocyte nuclear factor 4-alpha (Homo sapiens), sequence (P41235 whole entry, looked up): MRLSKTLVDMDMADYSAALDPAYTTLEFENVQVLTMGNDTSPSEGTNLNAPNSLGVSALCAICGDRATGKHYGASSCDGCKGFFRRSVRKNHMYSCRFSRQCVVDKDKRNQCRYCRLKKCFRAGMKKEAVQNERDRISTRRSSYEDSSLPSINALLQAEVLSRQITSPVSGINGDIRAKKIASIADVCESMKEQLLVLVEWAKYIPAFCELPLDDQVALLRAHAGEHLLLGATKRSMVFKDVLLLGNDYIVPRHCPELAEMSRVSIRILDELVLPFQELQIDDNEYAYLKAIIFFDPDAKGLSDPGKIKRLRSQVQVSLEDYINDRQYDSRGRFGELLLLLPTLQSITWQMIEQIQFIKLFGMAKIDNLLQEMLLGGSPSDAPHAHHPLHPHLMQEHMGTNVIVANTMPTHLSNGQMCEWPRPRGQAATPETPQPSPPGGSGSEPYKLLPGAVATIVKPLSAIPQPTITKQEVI
Oxysterols receptor LXR-alpha (Homo sapiens), sequence (Q13133 whole entry, looked up, the tested form may be a part): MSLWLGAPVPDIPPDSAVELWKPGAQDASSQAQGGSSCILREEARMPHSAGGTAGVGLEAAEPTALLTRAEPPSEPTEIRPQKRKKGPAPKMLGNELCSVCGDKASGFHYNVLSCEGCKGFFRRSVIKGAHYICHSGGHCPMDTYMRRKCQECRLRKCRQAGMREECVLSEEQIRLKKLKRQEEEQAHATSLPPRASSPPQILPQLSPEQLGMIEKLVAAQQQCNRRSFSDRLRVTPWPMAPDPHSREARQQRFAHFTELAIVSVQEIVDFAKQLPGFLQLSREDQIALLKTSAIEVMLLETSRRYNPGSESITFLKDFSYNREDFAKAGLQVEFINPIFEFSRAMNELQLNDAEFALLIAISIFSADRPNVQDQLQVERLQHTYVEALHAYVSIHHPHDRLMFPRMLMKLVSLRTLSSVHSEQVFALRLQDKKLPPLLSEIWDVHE
Oxysterols receptor LXR-beta (Homo sapiens), sequence (P55055 whole entry, looked up, the tested form may be a part): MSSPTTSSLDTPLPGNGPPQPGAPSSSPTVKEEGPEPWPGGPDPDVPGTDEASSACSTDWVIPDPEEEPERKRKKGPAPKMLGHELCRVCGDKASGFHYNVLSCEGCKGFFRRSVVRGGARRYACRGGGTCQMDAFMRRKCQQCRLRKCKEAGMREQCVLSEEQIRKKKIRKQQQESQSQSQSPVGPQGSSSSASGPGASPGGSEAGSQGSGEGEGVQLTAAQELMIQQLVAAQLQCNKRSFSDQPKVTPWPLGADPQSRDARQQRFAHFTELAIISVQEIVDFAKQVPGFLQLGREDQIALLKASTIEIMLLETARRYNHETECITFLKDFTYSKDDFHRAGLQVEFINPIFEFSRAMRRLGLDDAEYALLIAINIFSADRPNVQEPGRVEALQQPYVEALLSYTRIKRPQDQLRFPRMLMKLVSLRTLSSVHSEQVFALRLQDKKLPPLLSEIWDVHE
Bile acid receptor (Homo sapiens), sequence (Q96RI1 whole entry, looked up, the tested form may be a part): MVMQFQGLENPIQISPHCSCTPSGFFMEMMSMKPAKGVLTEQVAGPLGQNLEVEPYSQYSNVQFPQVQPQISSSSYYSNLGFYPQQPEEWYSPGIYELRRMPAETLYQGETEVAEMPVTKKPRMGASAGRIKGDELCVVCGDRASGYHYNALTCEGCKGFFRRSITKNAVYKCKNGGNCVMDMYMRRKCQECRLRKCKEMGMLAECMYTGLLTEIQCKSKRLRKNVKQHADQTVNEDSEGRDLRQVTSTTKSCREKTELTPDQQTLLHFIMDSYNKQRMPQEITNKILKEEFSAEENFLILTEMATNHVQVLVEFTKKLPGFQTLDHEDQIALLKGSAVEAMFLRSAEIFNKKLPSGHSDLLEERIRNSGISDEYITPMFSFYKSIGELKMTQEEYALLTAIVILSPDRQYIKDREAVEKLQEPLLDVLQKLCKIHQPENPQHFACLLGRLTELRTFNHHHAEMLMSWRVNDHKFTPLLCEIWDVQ
Nuclear respiratory factor 1 (Homo sapiens), sequence (Q16656 whole entry, looked up): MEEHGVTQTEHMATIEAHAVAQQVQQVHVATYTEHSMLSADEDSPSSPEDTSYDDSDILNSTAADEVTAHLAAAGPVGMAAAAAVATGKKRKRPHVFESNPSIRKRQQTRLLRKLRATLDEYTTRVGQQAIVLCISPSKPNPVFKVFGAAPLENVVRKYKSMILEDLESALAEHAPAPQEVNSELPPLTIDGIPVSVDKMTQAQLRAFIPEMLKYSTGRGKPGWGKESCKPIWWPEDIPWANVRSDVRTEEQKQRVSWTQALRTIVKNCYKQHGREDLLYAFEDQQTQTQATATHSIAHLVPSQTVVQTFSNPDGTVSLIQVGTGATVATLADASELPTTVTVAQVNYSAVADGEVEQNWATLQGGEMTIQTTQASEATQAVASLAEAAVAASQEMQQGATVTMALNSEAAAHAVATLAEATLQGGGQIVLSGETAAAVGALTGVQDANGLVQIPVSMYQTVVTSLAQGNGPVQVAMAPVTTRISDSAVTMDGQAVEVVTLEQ
Transcriptional activator Myb (Homo sapiens), sequence (P10242 whole entry, looked up): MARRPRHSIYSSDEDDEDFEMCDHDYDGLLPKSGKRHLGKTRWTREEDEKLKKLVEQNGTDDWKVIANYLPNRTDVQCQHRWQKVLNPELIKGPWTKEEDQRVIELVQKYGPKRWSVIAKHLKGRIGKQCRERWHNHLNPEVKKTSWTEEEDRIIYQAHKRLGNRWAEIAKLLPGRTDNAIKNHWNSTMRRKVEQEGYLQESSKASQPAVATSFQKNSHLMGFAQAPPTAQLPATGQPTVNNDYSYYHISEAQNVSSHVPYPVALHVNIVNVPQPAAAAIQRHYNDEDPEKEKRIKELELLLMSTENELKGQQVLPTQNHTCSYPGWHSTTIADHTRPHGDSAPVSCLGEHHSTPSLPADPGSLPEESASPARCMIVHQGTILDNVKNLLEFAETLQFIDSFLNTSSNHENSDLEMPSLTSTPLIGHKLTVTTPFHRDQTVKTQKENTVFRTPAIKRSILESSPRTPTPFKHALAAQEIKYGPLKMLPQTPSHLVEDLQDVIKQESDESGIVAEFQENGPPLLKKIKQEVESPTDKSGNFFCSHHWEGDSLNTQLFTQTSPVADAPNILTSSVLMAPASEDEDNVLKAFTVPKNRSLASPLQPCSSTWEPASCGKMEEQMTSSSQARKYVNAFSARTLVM

In the case of `CCc1ccc(O)c(OC)c1`, the outcome in assay [1], in assay [2], in assay [3], in [4], in assay [5] and in assay [6] was inactive. Further, the call in [7], in assay [8] and in assay [9] was inactive.
Turning to `C/C=C(\C)C(=O)OCCc1ccccc1`, the result in assay [1], in assay [2], in assay [3], in assay [10], in assay [11] and in assay [12] was inactive. The compound was called inactive in [6], in assay [7], in assay [8] and in [9].
`CC(C)CCCCCCCCCCCCCCC(=O)O`: the call in assay [1], in assay [13], in assay [11], in assay [5], in assay [6] and in assay [14] was inactive. For the same compound, the compound was classed as inactive in [7], in assay [8] and in assay [9]. In addition, in [2], the AC50 is 177 µM (active).
`CCO/C=C1\N=C(c2ccccc2)OC1=O`: the result in assay [1], in [2], in [13], in assay [4], in assay [11] and in assay [15] was inactive. For the same compound, the outcome in assay [12], in [7], in [8] and in assay [9] was inactive.
In the case of `Clc1ccc(C(c2ccccc2Cl)C(Cl)Cl)cc1` (stereo not given), the results for the AC50 in assay [1] and in assay [9] were 23.7 µM (active) and 44.2 µM (active), respectively. The outcome in [2], in assay [13], in assay [16], in assay [11], in [17] and in assay [6] was inactive. The compound was called inactive in assay [14] and in assay [8].
Consider `CCCCSCCCC`, for which the compound was classed as inactive in assay [1], in assay [2], in assay [3], in [13], in [16] and in assay [5]. For the same compound, the outcome in [6], in [14], in assay [8] and in assay [9] was inactive.
In the case of `O=C(O)c1cccnc1C(=O)O`, the call in [1], in assay [2], in [13], in [4], in assay [12] and in assay [14] was inactive. In addition, the outcome in assay [8] and in assay [9] was inactive.
Consider `C=Cc1ccc(C(C)(C)C)cc1`, for which the compound was classed as inactive in assay [1], in assay [2], in assay [3], in [13], in assay [4] and in assay [16]. The outcome in assay [17], in [7], in [8] and in [9] was inactive.
Regarding `C[C@@H]1CCN(C(=O)[C@H](CCCN=C(N)N)NS(=O)(=O)c2cccc3c2NC[C@H](C)C3)[C@@H](C(=O)O)C1`, the outcome in [1], in assay [2], in [18], in assay [13], in [16] and in assay [15] was inactive. Also, the compound was classed as inactive in [6], in assay [7] and in [9].
Consider `C[N+](C)(C)CCCCCC[N+](C)(C)C`, for which the compound was called inactive in assay [1], in assay [2], in assay [13], in [16], in [12] and in [6]. For the same compound, the compound was classed as inactive in assay [7], in assay [8] and in assay [9].
For `Cc1cc(CCC(=O)OCCOCCOCCOC(=O)CCc2cc(C)c(O)c(C(C)(C)C)c2)cc(C(C)(C)C)c1O`, the result in [1], in assay [2], in assay [13], in assay [16], in assay [11] and in assay [17] was inactive. Also, the result in assay [12], in assay [6], in assay [14], in [7], in assay [8] and in [9] was inactive.
With `O=C1OC(=O)c2c(Br)c(Br)c(Br)c(Br)c21`, the outcome in assay [1], in assay [2], in assay [19], in [16], in assay [15] and in assay [6] was inactive. The result in [14], in assay [7], in [8] and in assay [9] was inactive.
`CS(=O)(=O)c1ccc(C2=C(c3ccccc3)C(=O)OC2)cc1`: the compound was classed as inactive in assay [1], in assay [2], in assay [3], in [18], in [13] and in assay [4]. For the same compound, the outcome in [16], in assay [11], in assay [15], in assay [12], in assay [14] and in assay [8] was inactive. Also, the result in [9] was inactive.
